Results filed as inconclusive are left out. Where a call stands in place of a potency, no number is given. Calls of active or inactive are those of the source. Calls come from the whole dose curve; as a rule, active = well fitted curve in the direction sought with a large enough effect; inconclusive = small, poorly fitted or top-dose-only effect, or another doubt; inactive = no such curve, though single readings can be large; an effect the other way counts as inactive or inconclusive.

Glutathione peroxidase 1 (Homo sapiens), sequence (P07203 whole entry, looked up): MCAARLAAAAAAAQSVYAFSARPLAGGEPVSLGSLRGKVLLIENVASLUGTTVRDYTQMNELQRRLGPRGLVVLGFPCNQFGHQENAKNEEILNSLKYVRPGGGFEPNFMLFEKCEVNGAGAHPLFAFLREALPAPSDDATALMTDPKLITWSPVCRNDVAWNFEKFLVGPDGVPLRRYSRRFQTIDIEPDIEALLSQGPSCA

Tested on in one experiment: not listed separately
Nature of the experiment: HepG2 viability counterscreen (readout 2: ATP content) against the NCATS DSHEA and TCM libraries (AID 1794840).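 Note: HepG2 cells exposed to substances for about 24 h.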 To be noted: ATP content luminescence; series mostly up to 27.3 µM. The method in brief:
(§1)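 1,000 HepG2 cells/well, 4 h attach; compounds ~24 h, 37C/5% CO2. Readout 1: GF-AFC 25 uM final, 30 min, fluorescence 380/510 nm. Readout 2: CellTiter-Glo, 30 min RT, luminescence.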
As for `C=C(C)[C@H]1CC=C(C)CC1`, the call was inactive.
On the same count and under the same terms, under `OCC=Cc1ccccc1` stands “inactive”; under `CCC(/C=C/[C@@H](C)[C@H]1CCC2C3CC=C4C[C@@H](O)CC[C@]4(C)C3CC[C@@]21C)C(C)C` (stereo partly specified), “inactive”.

Tested on in the next experiment: not listed separately
Nature of the experiment: HepG2 viability counterscreen (readout 1: protease activity) against the NCATS DSHEA and TCM libraries (AID 1794841).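 Note: cells exposed to compounds for about 24 h before the protease read.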 To be noted: qHTS concentration series; series mostly up to 27.3 µM. The method in brief:
as §1
With `C=C(C)[C@H]1CC=C(C)CC1`, the compound was classed as inactive.
The same measure, in the same setting: in the case of `OCC=Cc1ccccc1` it was “inactive”; in that of `CCC(/C=C/[C@@H](C)[C@H]1CCC2C3CC=C4C[C@@H](O)CC[C@]4(C)C3CC[C@@]21C)C(C)C` (stereo partly specified), “inactive”.

In a further experiment the target is Glutathione peroxidase 1 (Homo sapiens) (UniProt P07203). Nature of the experiment: Primary qHTS Assay for Inhibitors of Recombinant Selenoprotein Glutathione Peroxidase 1 (GPX1) (AID 1845191). Note: nearly all actives have a fitted effect of over 65% in size. Note: potency is the fitted concentration of half-maximal effect. To be noted: recombinant GPX1, GR-coupled NADPH fluorescence, 15 min; series mostly up to 48.8 µM. The essentials:
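GR-coupled readout: NADPH consumption tracked by fluorescence, ex 340/em 450 nm, at t=0 and after 15 min at RT. Final mix 10 nM GPX1, 1 mM GSH, 0.5 mM CHP, 0.5 mM NADPH, 100 nM GR, 0.01% BSA, following 30 min enzyme–compound preincubation.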
In the case of `C#C[C@]1(O)CC[C@@H]2[C@@H]3CCC4=CCCC[C@@H]4[C@H]3C(=C)C[C@@]21CC`, the Potency result is “inactive”.
On the same count and under the same terms, under `COc1ccc(C=CC(=O)O)cc1` stands “inactive”.
Same read-out and setting: under `C=CC1=C(C(=O)O)N2C(=O)[C@@H](NC(=O)/C(=N\OCC(=O)O)c3csc(N)n3)[C@H]2SC1` stands 7.18 µM (active).
`CN[C@@H]1[C@@H](O)[C@@H](O[C@@H]2[C@@H](O)[C@H](O[C@H]3O[C@H]([C@@H](C)NC)CC[C@H]3N)[C@@H](N)C[C@H]2N)OC[C@]1(C)O`: the Potency result was “inactive”.
On the same count and under the same terms, in the case of `C[C@@H]1C[C@H]2[C@@H]3C[C@H](F)C4=CC(=O)C=C[C@]4(C)[C@@]3(F)[C@@H](O)C[C@]2(C)[C@@]1(O)C(=O)COC(=O)C(C)(C)C` it was “inactive”; in that of `CC(C)[C@H](N)C(=O)O`, “inactive”; in that of `Cc1ccc(/C=C2\C(=O)C3(C)CCC2C3(C)C)cc1` (stereo unspecified), “inactive”.
As to `OCC=Cc1ccccc1`, the Potency result is “inactive”.
For `CCCCCCCCC=CCCCCCCCC(=O)NCCOC(=O)CC(C(=O)O)S(=O)(=O)O` (stereo unspecified), the Potency result is “inactive”.
Same read-out and setting: under `CC1(C)C(/C=C/C=C/C=C/C=C2/N(CCCCS(=O)(=O)O)c3ccc4ccccc4c3C2(C)C)=[N+](CCCCS(=O)(=O)[O-])c2ccc3ccccc3c21` stands “inactive”; under `Nc1nc(Nc2ccc3c(c2)CC[C@@H](N2CCCC2)CC3)nn1-c1cc2c(nn1)-c1ccccc1CCC2`, “inactive”; under `CN[C@@H](C)C(=O)N[C@H](C(=O)N1CCC[C@H]1c1nc(C(=O)c2ccc(F)cc2)cs1)C1CCCCC1`, “inactive”.
Same read-out and setting: under `CC[C@H]1OC(=O)[C@H](C)[C@@H](O[C@H]2C[C@@](C)(OC)[C@@H](O)[C@H](C)O2)[C@H](C)[C@@H](O[C@@H]2O[C@H](C)C[C@H](N(C)C)[C@H]2O)[C@](C)(OC)C[C@@H](C)C(=O)[C@H](C)[C@@H](O)[C@]1(C)O` stands “inactive”.
On the same count and under the same terms, in the case of `CN(CCCCCCCCCCN(C)C(=O)Oc1cccc([N+](C)(C)C)c1)C(=O)Oc1cccc([N+](C)(C)C)c1` it was “inactive”; in that of `N[C@@H]1CCCCN(c2c(F)cc3c(=O)c(C(=O)O)cn(C4CC4)c3c2Cl)C1`, “inactive”.

Source of the values: PubChem BioAssay (NCATS).
